# In PubChem BioAssay (NCATS):
# Inconclusive results are not listed. A call without a number means that no potency is given here. Unmarked numbers belong to inactive results. Activity calls are given as the source filed them. The call rests on the fitted dose curve; in most records, active means well fitted curve in the direction sought with a large enough effect; inconclusive means small, poorly fitted or top-dose-only effect, or another doubt; inactive means no such curve, though single readings can be large; an effect the other way counts as inactive or inconclusive.
# Key:
# [1] = NS1 protein of Zika virus - qHTS assay to identify small molecule inhibitors in human HEK 293 cells (AID 1347053); further: series mostly up to about 46 µM; nearly all actives have a fitted effect of over 55% in size
# In short: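 HEK 293 cells pretreated with compound for 1 h, then infected with ZIKV MR766 (MOI 0.5) for 24 h at 37 C. NS1 detected by TR-FRET with two anti-NS1 antibodies; normalized to uninfected (0%) and infected (100%) wells.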
# [2] = qHTS of pediatric cancer cell lines to identify multiple opportunities for drug repurposing: Primary screen for TC32 cells (AID 1347089); further: nearly all actives have a fitted effect of over 60% in size
# In short: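 In the primary qHTS, MIPE compounds were tested at 11 concentrations (0.78 nM to 46 µM) and NPC compounds at 8 (0.59 nM to 46 µM) on TC32 cells for 48 h. CellTiter-Glo luminescence gave viability.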
# [3] = qHTS of pediatric cancer cell lines to identify multiple opportunities for drug repurposing: Primary screen for DAOY cells (AID 1347090); further: series mostly up to about 46 µM; nearly all actives have a fitted effect of over 55% in size
# In short: (§1)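 Cell viability, CellTiter-Glo luminescence; 500-1,000 cells/well, 8- or 11-point titration, 48 h compound exposure at 37 degrees C, 5% CO2. Controls: DMSO neutral, bortezomib 2.3 µM final as positive.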
# [4] = qHTS of pediatric cancer cell lines to identify multiple opportunities for drug repurposing: Primary screen for SJ-GBM2 cells (AID 1347091)
# In short: as §1
# [5] = qHTS of pediatric cancer cell lines to identify multiple opportunities for drug repurposing: Primary screen for SK-N-MC cells (AID 1347093); further: potency means the concentration at half of the fitted maximal effect
# In short: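 Metabolically active cells were quantified by ATP-dependent luminescence (CellTiter-Glo, 15 min at room temperature) following 48 h treatment. Cells had been plated at 500-1,000 per well and settled for 5 h beforehand.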
# [6] = qHTS of pediatric cancer cell lines to identify multiple opportunities for drug repurposing: Primary screen for BT-37 cells (AID 1347094); further: series mostly up to about 57 µM
# In short: (§2)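 Plated cells (500-1,000 per well, growth media) were allowed to settle for 5 hours, treated with compound dilutions for 48 hours, then lysed with CellTiter-Glo for 15 min at room temperature before luminescence reading.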
# [7] = qHTS of pediatric cancer cell lines to identify multiple opportunities for drug repurposing: Primary screen for NB-EBc1 cells (AID 1347095)
# In short: as §2
# [8] = qHTS of pediatric cancer cell lines to identify multiple opportunities for drug repurposing: Primary screen for A673 cells (AID 1347092); further: nearly all actives have a fitted effect of over 45% in size
# In short: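 48 h compound exposure, A673, 500-1,000 cells/well, 37 degrees C/5% CO2. MIPE: 11-point, 0.78 nM-46 µM; NPC: 8-point, 0.59 nM-46 µM (final). Readout CellTiter-Glo luminescence after 15 min RT.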
# [9] = P-glycoprotein substrates identified in KB-8-5-11 adenocarcinoma cell line, qHTS therapeutic library screen (AID 1346987); conditions: outcome: dose series up to 44.5 µM; further: series mostly up to about 44 µM; nearly all actives have a fitted effect of over 65% in size
# In short: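 Steps: plate 500 KB-8-5-11 cells/well in DMEM + 10% FCS (colchicine removed); pin compounds in dose-response; incubate 72 h, 37 degree C, 5% CO2; add CellTiter-Glo, 5 min; read luminescence.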
SMILES,outcome [1],outcome [2],outcome [3],outcome [4],Potency [5],outcome [6],outcome [7],outcome [8],outcome [9]
CC[C@]12CCCN3CCc4c(n(c5ccccc45)[C@@](O)(C(=O)OC)C1)[C@@H]32,inactive,inactive,inactive,inactive,inactive,inactive,inactive,,
O=C(O)C(S)C(S)C(=O)O (centres undefined),inactive,inactive,inactive,inactive,inactive,inactive,inactive,inactive,
Cc1onc(-c2ccccc2)c1-c1ccc(S(N)(=O)=O)cc1,inactive,inactive,,inactive,inactive,inactive,inactive,inactive,
CC(=O)N[C@@H](CC(C)C)C(=O)O,inactive,,inactive,inactive,inactive,inactive,inactive,inactive,inactive
CCN(CC)CCOC(=O)C(c1ccccc1)c1ccccc1,inactive,,,inactive,inactive,inactive,inactive,inactive,inactive
CCOc1ccccc1O[C@H](c1ccccc1)[C@H]1CNCCO1,inactive,inactive,,inactive,inactive,inactive,inactive,,
CC(=O)Nc1ccc(C(=O)O)cc1,inactive,,,inactive,inactive,inactive,inactive,inactive,inactive
O=C(O)COC(=O)Cc1ccccc1Nc1c(Cl)cccc1Cl,inactive,,,inactive,26.6 µM (active),inactive,inactive,inactive,inactive
CN/C(=C\[N+](=O)[O-])NCCSCc1csc(CN(C)C)n1,inactive,,,inactive,inactive,inactive,inactive,,inactive
CCOC(=O)OC(C)OC(=O)[C@@H]1N2C(=O)[C@@H](NC(=O)[C@H](N)c3ccccc3)[C@H]2SC1(C)C (some centres undefined),inactive,,inactive,inactive,inactive,inactive,inactive,inactive,inactive
Nc1ncnc2c1ncn2[C@@H]1O[C@H](COP(=O)(O)O)[C@@H](O)[C@H]1O,inactive,,inactive,inactive,inactive,inactive,inactive,inactive,inactive
CC(C)CCCC(C)CCCC(C)CCCCC(C)CCCC(C)CCCC(C)C (centres undefined),inactive,,inactive,inactive,inactive,inactive,inactive,,inactive
OCCN1C[C@H](O)[C@@H](O)[C@H](O)[C@H]1CO,inactive,,inactive,inactive,inactive,inactive,inactive,inactive,inactive
CCCCOC(=O)c1ccc(N)cc1,inactive,inactive,,inactive,inactive,inactive,,inactive,
CC1CCc2cc(F)cc3c(=O)c(C(=O)O)cn1c23 (centres undefined),inactive,inactive,,inactive,inactive,inactive,inactive,inactive,
CN1C[C@@H]2C[C@H]1CN2c1cc2c(cc1F)c(=O)c(C(=O)O)cn2C1CC1,inactive,inactive,inactive,inactive,inactive,inactive,inactive,inactive,
Cc1cc(C)nc(NS(=O)(=O)c2ccc(N)cc2)n1,,inactive,inactive,inactive,inactive,inactive,inactive,inactive,inactive
CCCOC(=O)c1ccc(N)cc1,inactive,,,inactive,inactive,inactive,inactive,inactive,inactive
Cc1cc(=O)[nH]c(=S)[nH]1,inactive,,inactive,inactive,inactive,inactive,inactive,inactive,inactive
O=C(O)Cc1ccc(CCNS(=O)(=O)c2ccc(Cl)cc2)cc1,inactive,,inactive,inactive,,inactive,inactive,inactive,inactive
CCCCCOC(=O)Nc1nc(=O)n([C@@H]2O[C@H](C)[C@@H](O)[C@H]2O)cc1F,inactive,,,inactive,inactive,inactive,inactive,inactive,inactive
CC(C)(C)NCC(O)COc1cccc2c1CCC(=O)N2 (centres undefined),inactive,,inactive,inactive,inactive,inactive,inactive,inactive,inactive
O=C1c2cccc(O)c2C(=O)c2c(O)cccc21,inactive,inactive,inactive,inactive,inactive,inactive,,,
CCN1CC(CCN2CCOCC2)C(c2ccccc2)(c2ccccc2)C1=O (centres undefined),inactive,,inactive,inactive,,inactive,inactive,inactive,
NS(=O)(=O)c1cc(-c2nn[nH]n2)c(NCc2cccs2)cc1Cl,inactive,,inactive,inactive,inactive,inactive,inactive,inactive,inactive
COc1ccccc1Oc1c(NS(=O)(=O)c2ccc(C(C)(C)C)cc2)nc(-c2ncccn2)nc1OCCO,inactive,,,inactive,inactive,inactive,,,inactive
COC(=O)c1ccccc1C(=O)c1ccc(OCCN2CCCCC2)cc1,inactive,inactive,,inactive,inactive,inactive,inactive,,
O=C(c1ccccc1)C(O)c1ccccc1 (centres undefined),inactive,,,inactive,inactive,inactive,inactive,,inactive
O=C(O)CCCCC1CCSS1 (centres undefined),inactive,,,inactive,inactive,inactive,inactive,inactive,inactive
